Inconclusive results are not listed. Unmarked numbers belong to inactive results. Calls of active or inactive are those of the source. The call rests on the fitted dose curve.
Experiment: Cytotoxicity counterscreen for inhibitors of SARS-CoV-2 cell entry (AID 1645845); further: nearly all actives have a fitted effect of over 50% in size
Details: cell viability (SARS-CoV-2 entry assay cells); series mostly up to 57.1 µM; activity change, negative = cytotoxicity: at the top concentration
Excerpt: Assay Provider: Wei Zheng, Ph.D.
National Center for Advancing Translational Sciences, National Institute of Health, Rockville, MD.
SARS-CoV-2 spike protein, within the viral envelope, mediates viral attachment and infection of host cells. The SARS-CoV-2 spike protein specifically binds to the host receptor ACE2 (Angiotensin-converting enzyme 2). This interaction promotes endocytosis of the viral particle, additional events lead to viral-host cell membrane fusion and release of the viral contents, allowing viral replication.
While SARS-CoV-2 requires BSL-3 facilities for live virus work, pseudo-typed partices (PP) that incorporate SARS-CoV-2 spike proteins without replication elements could facilitate studies on viral entry mechanisms in a BSL-2 setting. This PP cell entry assay could also enable screening of small molecule compound libraries in BSL-2 setting to identify inhibitors of SARS-CoV-2 cell entry. To eliminate false positive compounds, ATP content cytotoxicity assay was screened in the same cell line.
SEQUENCE No. (e.g., 1, 2, 3, etc.); […] (e.g., Cells, Incubation, Reagent, etc.); VALUE and DESCRIPTION.
1. Cells. Seed 1500 HEK293-ACE2 cells (Expi293F with stable expression of human ACE2) in 2 uL/well media (DMEM, 10% FBS, 1x L-glutamine, 1x Pen/Strep, 1 ug/ml puromycin) in white 1536-well assay plates (Greiner #782073).
2. Incubation. Incubate at 37 C with 5% CO2 overnight (~16 h).
3. Compounds. Dispense 23 nL/well compounds in DMSO via pin transfer.
4. Incubation. Incubate for 1 h at 37C 5% CO2.
5. Reagent. Dispense 2 uL/well of media (DMEM, 10% FBS, 1x L-glutamine, 1x Pen/Strep, 1 ug/ml puromycin).
6. Incubation. Incubate at for 48h at 37C 5% CO2
7. Reagent. Dispense 4 uL/well of ATPLite 1step luminescence assay reagent (PerkinElmer #6016739).
8. Incubation. Incubate for 15 min at room temperature.
9. Detection. Read luminescence signal (Viewlux plate reader, PerkinElmer). Data was normalized with wells containing cells as 100%, and wells without cells (media only control) as 0%.
On the % scale 0 is the no-effect control and ±100 the full control effect; potency means the concentration at half of the fitted maximal effect.

| SMILES | activity change, negative = cytotoxicity | outcome | Potency |
| --- | --- | --- | --- |
| CCc1c(C(=O)NNC(=O)[C@@H](O)c2cc(F)cc(F)c2)ccc(O)c1C | -3.63% | – | – |
| CN1CCN(C(=O)c2ccc(-c3ccc4c(C=O)c(O)ccc4c3)s2)CC1 | -5.89% | – | – |
| C[C@@H](O)[C@@H]1NC(=O)[C@H](CCCCN)NC(=O)[C@@H](Cc2c[nH]c3ccccc23)NC(=O)[C@H](Cc2ccccc2)NC(=O)[C@@H](NC(=O)[C@H](N)Cc2ccccc2)CSSC[C@@H](C(=O)N[C@H](CO)[C@@H](C)O)NC1=O | – | inactive [at 27.1 µM] | – |
| O=C1[C@@H]2[C@H]3CC[C@H](C3)[C@@H]2C(=O)N1C[C@@H]1CCCC[C@H]1CN1CCN(c2nsc3ccccc23)CC1 | 3.02% | – | – |
| CC[C@H]1OC(=O)C[C@@H](O)[C@H](C)[C@@H](O[C@@H]2O[C@H](C)[C@@H](O[C@H]3C[C@@](C)(O)[C@@H](O)[C@H](C)O3)[C@H](N(C)C)[C@H]2O)[C@@H](CC=O)C[C@@H](C)C(=O)/C=C/C(C)=C/[C@@H]1CO[C@@H]1O[C@H](C)[C@@H](O)[C@@H](OC)[C@H]1OC | -22.5% | – | – |
| CC(C)CN(C[C@@H](O)[C@H](Cc1ccccc1)NC(=O)O[C@H]1CCOC1)S(=O)(=O)c1ccc(N)cc1 | – | inactive | – |
| CCCCCCCCCCCCCC[n+]1ccc(C)cc1 | – | – | 5.62 µM (active) |
| O=C1O[C@H]2[C@H](OC(O)[C@@H]2O)[C@@H]1O (stereo not given in full) | -3.17% [at 114 µM] | – | – |
| CCCCC(CC)CCC(CC(C)C)OS(=O)(=O)O (stereo not given) | – | inactive | – |
| O=C(NC[C@H](O)CN1CCc2ccccc2C1)c1ccnc(NC2CCC2)c1 | – | inactive | – |
| NC[C@H]1O[C@H](O[C@H]2[C@H](O)[C@@H](O[C@H]3O[C@H](CO)[C@@H](O)[C@H](N)[C@H]3O)[C@H](N)C[C@@H]2N)[C@H](N)C[C@@H]1O | – | inactive | – |
| COc1cc(N2CCC(N3CCN(C)CC3)CC2)ccc1Nc1ncnc(Nc2ccccc2S(=O)(=O)C(C)C)n1 | -5.36% | – | – |
| CCN(C)C(C)C(O)c1ccccc1 (stereo not given) | – | inactive | – |
| CN[C@@H]1[C@@H](O)[C@@H](O[C@@H]2[C@@H](O)[C@H](OC3O[C@H](CN)[C@@H](O)[C@H](O)[C@H]3O)[C@@H](N)C[C@H]2NC(=O)[C@@H](O)CN)OC[C@]1(C)O (stereo not given in full) | -12.8% [at 27.1 µM] | – | – |
| CC(=O)O/N=C1\C(=O)N(Cc2cc(Cl)ccc2Cl)c2ccc(Cl)cc21 | -28.2% | – | – |
| CCCCC(=O)O[C@]1(C(=O)COC(C)=O)CC[C@H]2[C@@H]3CCC4=CC(=O)C=C[C@]4(C)[C@H]3[C@@H](O)C[C@@]21C | 3.46% | – | – |
| CC1(C)S[C@@H]2[C@H](NC(=O)[C@H](N)c3ccccc3)C(=O)N2[C@H]1C(=O)OCOC(=O)[C@@H]1N2C(=O)C[C@H]2S(=O)(=O)C1(C)C | – | inactive | – |
| CN[C@@H]1[C@H](O[C@H]2[C@H](O[C@@H]3[C@@H](O)[C@H](O)[C@@H](N=C(N)N)[C@H](O)[C@H]3N=C(N)N)O[C@@H](C)[C@]2(O)C=O)O[C@@H](CO)[C@H](O)[C@H]1O | – | – | inactive |
| CC(C)NC(=O)C1CCC(n2c(NC(=O)c3ccc(F)cc3)nc3ccc(CN4CCC(C(C)(C)O)CC4)cc32)CC1 (stereo not given) | -11.6% [at 27.1 µM] | – | – |
| O=C(O)C1=CCCN(CCOC(c2ccc(C(F)(F)F)cc2)c2ccc(C(F)(F)F)cc2)C1 | -12.6% | – | – |

| SMILES | activity change, negative = cytotoxicity | outcome | Potency |
| --- | --- | --- | --- |
| CC[C@H](NC(=O)[C@H](C)NC)C(=O)N1C[C@@H](O)C[C@H]1Cc1c(-c2[nH]c3cc(F)ccc3c2C[C@@H]2C[C@H](O)CN2C(=O)[C@H](CC)NC(=O)[C@H](C)NC)[nH]c2cc(F)ccc12 | -22.9% | – | – |
| CC[C@@H]1/C=C(\C)C[C@H](C)C[C@H](OC)[C@H]2O[C@@](O)(C(=O)C(=O)N3CCCC[C@H]3C(=O)O[C@H](/C(C)=C/[C@@H]3CC[C@H](Cl)[C@H](OC)C3)[C@H](C)[C@@H](O)CC1=O)[C@H](C)C[C@@H]2OC | -0.306% | – | – |
| CC[C@@H](C(=O)[C@@H](C)[C@@H](O)[C@H](C)CCc1ccc(C)c(O)c1C(=O)O)[C@H]1O[C@](CC)([C@H]2CC[C@](O)(CC)[C@H](C)O2)C[C@@H]1C | – | – | 8.91 µM (active) |
| CCCC(=O)O[C@]1(C(=O)COC(=O)CC)[C@@H](C)C[C@H]2[C@@H]3CCC4=CC(=O)C=C[C@]4(C)[C@@]3(F)[C@@H](O)C[C@@]21C | – | inactive | – |
| CC(C)C[C@H](NC(=O)[C@@H](COC(C)(C)C)NC(=O)[C@H](Cc1ccc(O)cc1)NC(=O)[C@H](CO)NC(=O)[C@H](Cc1c[nH]c2ccccc12)NC(=O)[C@H](Cc1cnc[nH]1)NC(=O)[C@@H]1CCC(=O)N1)C(=O)N[C@@H](CCCN=C(N)N)C(=O)N1CCC[C@H]1C(=O)NNC(N)=O | – | inactive [at 27.1 µM] | – |
| C#Cc1cccc(Nc2ncnc3cc4c(cc23)OCCOCCOCCO4)c1 | -10.1% | – | – |
| COC[C@H]1C[C@@H](c2ncc(-c3ccc4c(c3)COc3cc5c(ccc6[nH]c([C@@H]7CC[C@H](C)N7C(=O)[C@@H](NC(=O)OC)C(C)C)nc65)cc3-4)[nH]2)N(C(=O)[C@H](NC(=O)OC)c2ccccc2)C1 | – | inactive | – |
| CN[C@H]1C(=O)N[C@@H]2Cc3ccc(cc3)Oc3cc4cc(c3O[C@@H]3O[C@H](C(=O)O)[C@@H](O)[C@H](O)[C@H]3NC(=O)CCCCCCCCC(C)C)Oc3ccc(cc3Cl)[C@@H](O)[C@@H]3NC(=O)[C@H](NC(=O)[C@@H]4NC(=O)[C@@H](NC2=O)c2cc(cc(O)c2Cl)Oc2cc1ccc2O)c1ccc(O)c(c1)-c1c(O[C@H]2O[C@H](CO)[C@@H](O)[C@H](O)[C@@H]2O)cc(O)cc1[C@@H](C(=O)NCCCN(C)C)NC3=O | -3.72% [at 27.1 µM] | – | – |
| NCCCC[C@H](NC(=O)[C@@H]1CCCN1C(=O)[C@@H]1CSSC[C@H](N)C(=O)N[C@@H](Cc2ccc(O)cc2)C(=O)N[C@@H](Cc2ccccc2)C(=O)N[C@@H](CCC(N)=O)C(=O)N[C@@H](CC(N)=O)C(=O)N1)C(=O)NCC(N)=O | – | inactive | – |
| CC(=O)N1CCN(c2ccc(NC(=O)Cc3cnc(-c4ccnc(F)c4)c(C)c3)nc2)CC1 | – | inactive | – |
| CC(=O)[O][Al][O]C(C)=O | – | inactive [at 11.3 µM] | – |
| CCC(C)(C)OC(=O)N[C@@H](Cc1c[nH]c2ccccc12)C(=O)N[C@@H](CCSC)C(=O)N[C@@H](CC(=O)O)C(=O)N[C@@H](Cc1ccccc1)C(N)=O | – | inactive | – |
| O=C(NCCCNc1nc(Nc2cccc(CN3CCOCC3)c2)ncc1C1CC1)C1CCC1 | -12.6% | – | – |
| C[N+]1(C)[C@@H]2CC(OC(=O)C(O)(c3cccs3)c3cccs3)C[C@H]1[C@H]1O[C@@H]12 (stereo not given in full) | – | inactive | – |
| CC[C@@]1(O)C(=O)OCc2c1cc1n(c2=O)Cc2cc3c([N+](=O)[O-])cccc3nc2-1 | -32% [at 114 µM] | – | – |
| COc1ccc(CNc2nc(N3CCC[C@H]3CO)ncc2C(=O)NCc2ncccn2)cc1Cl | -17.4% | – | – |
| C[C@H](CCC(=O)O)[C@H]1CC[C@H]2[C@@H]3[C@@H](O)C[C@@H]4C[C@H](O)CC[C@]4(C)[C@H]3CC[C@]12C | – | inactive | – |
| O=C(CBr)N1CC([N+](=O)[O-])([N+](=O)[O-])C1 | – | inactive [at 114 µM] | – |
| Cc1c(O)c(=O)ccn1C | – | inactive [at 114 µM] | – |
| CNC(=O)c1cc(Oc2ccc3nc(N[C@@H]4CCCC[C@H]4O)sc3c2)ccn1 | -49.9% | – | – |

Reference: PubChem BioAssay (NCATS)
